Inconclusive results are not listed. A call without a number means that no potency is given here. The source made the active and inactive calls. The call rests on the fitted dose curve; in most records, active means well fitted inhibition curve with a large enough effect; inconclusive means small, poorly fitted or top-dose-only effect; inactive means flat fitted curve, though single readings scatter. *1 amine or outer side, *2 acyl side, *3 side chain or, on linkers, in order; H or OH if unused. Where a SMILES comes first, the peptide text is derived from it. [ ]: non-standard residue; d: D form. X1 = O=C([C@@H](CC(O)CCl)O[*:1])[*:2]; aIle = CC[C@@H](C)[C@H](N)C(=O)O; NMeV = CN[C@H](C(=O)O)C(C)C; NMeA = CN[C@@H](C)C(=O)O; βAla = NCCC(=O)O
Target: ATP-dependent translocase ABCB1 (Homo sapiens) (UniProt P08183)
Sequence (P08183 whole entry, looked up): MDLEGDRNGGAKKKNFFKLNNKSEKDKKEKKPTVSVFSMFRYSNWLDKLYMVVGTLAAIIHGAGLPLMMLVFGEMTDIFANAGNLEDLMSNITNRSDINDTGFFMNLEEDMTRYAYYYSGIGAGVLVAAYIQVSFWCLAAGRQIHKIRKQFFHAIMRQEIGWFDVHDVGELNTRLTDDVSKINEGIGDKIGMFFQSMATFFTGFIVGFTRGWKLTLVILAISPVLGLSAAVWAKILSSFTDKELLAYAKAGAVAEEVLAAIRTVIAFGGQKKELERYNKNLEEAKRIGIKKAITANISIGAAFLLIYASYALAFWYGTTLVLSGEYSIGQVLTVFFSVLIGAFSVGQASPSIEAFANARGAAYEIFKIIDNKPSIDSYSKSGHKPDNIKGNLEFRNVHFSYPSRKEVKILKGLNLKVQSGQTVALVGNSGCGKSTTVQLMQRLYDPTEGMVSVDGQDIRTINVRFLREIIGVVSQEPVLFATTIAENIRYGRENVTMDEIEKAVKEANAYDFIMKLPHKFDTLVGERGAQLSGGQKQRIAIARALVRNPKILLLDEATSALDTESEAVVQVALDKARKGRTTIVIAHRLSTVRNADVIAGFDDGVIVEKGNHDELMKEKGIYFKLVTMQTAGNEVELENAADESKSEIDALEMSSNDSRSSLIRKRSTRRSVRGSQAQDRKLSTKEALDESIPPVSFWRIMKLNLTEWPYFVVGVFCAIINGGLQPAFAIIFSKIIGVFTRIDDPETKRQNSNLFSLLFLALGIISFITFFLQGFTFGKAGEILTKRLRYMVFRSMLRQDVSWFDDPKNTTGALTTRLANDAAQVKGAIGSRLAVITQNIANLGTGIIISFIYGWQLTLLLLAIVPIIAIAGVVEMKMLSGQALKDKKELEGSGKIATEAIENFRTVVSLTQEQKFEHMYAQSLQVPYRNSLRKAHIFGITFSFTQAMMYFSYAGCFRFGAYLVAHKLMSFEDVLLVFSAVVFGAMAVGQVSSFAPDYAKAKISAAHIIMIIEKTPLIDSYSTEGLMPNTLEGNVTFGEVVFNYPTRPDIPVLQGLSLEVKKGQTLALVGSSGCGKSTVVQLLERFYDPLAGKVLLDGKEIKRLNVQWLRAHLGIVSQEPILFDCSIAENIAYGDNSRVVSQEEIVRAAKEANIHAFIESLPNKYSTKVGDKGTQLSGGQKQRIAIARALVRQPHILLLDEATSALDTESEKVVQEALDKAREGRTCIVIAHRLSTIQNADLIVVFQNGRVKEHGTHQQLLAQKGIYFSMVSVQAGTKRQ
Experiment: qHTS for characterization and localization of zebrafish homologs of the human ABCB1 multidrug transporter: P-gp overexpressing MDR-19 cells
Source text: The zebrafish has emerged as a potential model to study the blood-brain barrier (BBB) given its similarities with mammalian systems. However, little information has been available with regard to homologous ATP-binding cassette transporters expressed at the zebrafish BBB. Two transporters that are highly expressed at the human BBB are P-glycoprotein (P-gp, encoded by the ABCB1 gene) and ABCG2 (encoded by the ABCG2 gene). In this study, we focus on characterization of P-gp homologs in the zebrafish, which has two genes that are homologous to human ABCB1 - abcb4 and abcb5. We generated stably-transfected cell lines to determine their substrate specificities. […] Zebrafish abcb4 also colocalized with claudin 5 expression in brain endothelial cells.
A high-throughput screen was performed as previously described on empty vector transfected cells, P-gp-overexpressing MDR-19 cells and cells transfected with full-length zebrafish abcb4 (ZF Abcb4) or abcb5 (ZF Abcb5). Briefly, cells were plated into 1536-well plates at a density of 500 cells/well in 5 uL media. […] CellTiter-Glo reagent (Promega) was dispensed into the wells, incubated for 5 min and luminescence was read on a ViewLux instrument (Perkin-Elmer). […]

## CC[C@@H](C)[C@@H]1NC(=O)[C@@H]2CCCN2C(=O)[C@@H](CC(O)CCl)OC(=O)CCNC(=O)[C@H](C)N(C)C(=O)[C@H](C(C)C)N(C)C1=O (some centres not stated) (cyclo([NMeA][βAla][X1]P[aIle][NMeV]))
  Potency: inactive

## C[C@@H]1[C@@H](CC(C[C@H]2O[C@@H]3O[C@]4(C)CC[C@@H]5[C@H](C)CC[C@@H]([C@H]2C)[C@@]35OO4)C[S+](=O)([O-])c2ccc(COC(=O)N(C)C)cc2)O[C@@H]2O[C@]3(C)CC[C@H]4[C@H](C)CC[C@@H]1[C@@]24OO3 (some centres not stated)
  Potency: 1320 nM (active)

— PubChem BioAssay AID1508636 (National Center for Advancing Translational Sciences (NCATS), 2021)
